The values below come from publication PMC7862700, “An all-to-all approach to the identification of sequence-specific readers for epigenetic DNA modifications on cytosine”.

What all share (experiment): DAPPL (digital affinity profiling via proximity ligation, sequencing); 10 mM Tris-HCl pH 7.5, 50 mM NaCl, 1 mM DTT, 4% glycerol, room temperature, 30 min; GST-TFs on glutathione beads, 16-mer random dsDNA library, 0.1% formaldehyde crosslink after washing; high values mean tight binding
What all share (details): protein: recombinant; tags: N-terminal GST; dsDNA, one strand shown

The target in one experiment is T1, FLI1 (Homo sapiens, UniProt Q01543 1-452).
T1 sequence: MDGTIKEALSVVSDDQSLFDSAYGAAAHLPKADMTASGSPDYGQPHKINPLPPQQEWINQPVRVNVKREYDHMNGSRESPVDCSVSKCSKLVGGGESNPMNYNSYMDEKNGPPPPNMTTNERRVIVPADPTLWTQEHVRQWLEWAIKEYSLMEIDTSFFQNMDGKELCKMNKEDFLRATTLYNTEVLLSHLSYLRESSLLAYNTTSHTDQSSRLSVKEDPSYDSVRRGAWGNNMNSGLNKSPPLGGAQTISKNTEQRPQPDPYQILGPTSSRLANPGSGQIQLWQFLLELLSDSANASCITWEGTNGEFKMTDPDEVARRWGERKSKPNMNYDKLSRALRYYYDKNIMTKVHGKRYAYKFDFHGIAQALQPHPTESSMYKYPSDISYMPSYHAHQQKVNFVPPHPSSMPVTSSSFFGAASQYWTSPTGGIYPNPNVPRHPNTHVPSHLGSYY
In outline:
(§1)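 Binding signal is each hexamer's read frequency for a factor divided by its frequency in the tag-only sample. The factors were GST-fused human transcription factors from yeast, captured on glutathione beads, DNA-barcoded and pooled with that sample. Pools were incubated with 200 nmole of a random double-stranded 16-mer DNA library in Tris/NaCl/DTT/glycerol buffer at room temperature for 30 min, then washed, crosslinked with 0.1% formaldehyde, proximity-ligated with BsaI/T4 ligase (1 h, 37 °C), PCR-amplified and sequenced on an Illumina NextSeq500.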

Another experiment has as its target T2, ELK1 (Homo sapiens, UniProt P19419 1-428).
T2 sequence: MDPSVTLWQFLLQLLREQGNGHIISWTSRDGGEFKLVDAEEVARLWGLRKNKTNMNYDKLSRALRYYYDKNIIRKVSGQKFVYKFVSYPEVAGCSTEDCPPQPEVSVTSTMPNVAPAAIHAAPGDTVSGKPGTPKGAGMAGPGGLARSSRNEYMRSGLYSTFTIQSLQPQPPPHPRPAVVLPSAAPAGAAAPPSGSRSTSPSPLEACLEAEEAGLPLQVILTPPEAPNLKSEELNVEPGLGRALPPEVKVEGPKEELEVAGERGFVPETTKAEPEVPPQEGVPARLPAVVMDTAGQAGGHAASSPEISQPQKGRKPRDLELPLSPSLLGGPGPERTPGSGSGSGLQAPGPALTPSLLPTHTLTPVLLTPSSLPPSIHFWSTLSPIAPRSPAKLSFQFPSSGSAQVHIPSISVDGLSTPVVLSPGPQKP
The procedure, abridged: as §1

The target in a further experiment is T3, GABPA (Homo sapiens, UniProt Q06546 1-454).
T3 sequence: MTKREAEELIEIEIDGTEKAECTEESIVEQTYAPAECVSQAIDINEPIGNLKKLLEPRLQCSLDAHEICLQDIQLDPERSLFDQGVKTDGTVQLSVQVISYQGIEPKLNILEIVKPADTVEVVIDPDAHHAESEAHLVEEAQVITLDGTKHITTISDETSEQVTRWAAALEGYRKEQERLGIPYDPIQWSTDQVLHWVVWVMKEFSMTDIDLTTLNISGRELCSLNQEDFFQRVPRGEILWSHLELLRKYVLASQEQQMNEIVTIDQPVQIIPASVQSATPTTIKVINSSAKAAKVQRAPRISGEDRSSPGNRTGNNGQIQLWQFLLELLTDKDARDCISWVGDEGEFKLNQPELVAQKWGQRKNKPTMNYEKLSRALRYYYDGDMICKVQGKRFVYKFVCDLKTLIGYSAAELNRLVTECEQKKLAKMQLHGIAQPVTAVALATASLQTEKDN
In outline: as §1

A further experiment deals with T4, ERG (Homo sapiens, UniProt P11308 1-479).
T4 sequence: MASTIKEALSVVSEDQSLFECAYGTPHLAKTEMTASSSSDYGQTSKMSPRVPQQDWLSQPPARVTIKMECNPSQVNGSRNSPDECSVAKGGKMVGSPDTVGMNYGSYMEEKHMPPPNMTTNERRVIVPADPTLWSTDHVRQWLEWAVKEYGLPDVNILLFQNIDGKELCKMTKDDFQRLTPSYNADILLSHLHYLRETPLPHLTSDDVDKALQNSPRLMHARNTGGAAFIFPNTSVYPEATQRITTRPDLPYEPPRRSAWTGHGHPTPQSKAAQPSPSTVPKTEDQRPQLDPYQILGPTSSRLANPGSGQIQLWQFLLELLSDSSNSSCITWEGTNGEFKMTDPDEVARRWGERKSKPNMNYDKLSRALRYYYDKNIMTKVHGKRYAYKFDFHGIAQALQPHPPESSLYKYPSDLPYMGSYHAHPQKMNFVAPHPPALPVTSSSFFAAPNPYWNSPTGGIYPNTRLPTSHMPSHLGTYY
The procedure, abridged: as §1

A further experiment has as its target ELF1 (Homo sapiens, UniProt P32519 1-619). In outline:
as §1

A further experiment deals with T5, EHF (Homo sapiens, UniProt Q9NZC4 1-300).
T5 sequence: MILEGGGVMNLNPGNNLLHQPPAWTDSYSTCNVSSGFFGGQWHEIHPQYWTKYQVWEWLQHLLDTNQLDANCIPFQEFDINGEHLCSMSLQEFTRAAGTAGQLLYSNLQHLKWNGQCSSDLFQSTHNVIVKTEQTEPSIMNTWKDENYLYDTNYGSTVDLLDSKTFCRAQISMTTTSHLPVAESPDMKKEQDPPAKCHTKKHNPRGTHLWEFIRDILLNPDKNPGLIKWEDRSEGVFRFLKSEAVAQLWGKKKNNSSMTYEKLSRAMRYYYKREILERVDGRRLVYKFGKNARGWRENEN
The procedure, abridged:
as §1

In another experiment the target is SPI1 (Homo sapiens, UniProt P17947 1-270). The procedure, abridged: as §1
A further experiment addresses SPIB (Homo sapiens, UniProt Q01892 1-262). In outline: as §1
The next experiment concerns the target T6, ELK3 (Homo sapiens, UniProt P41970 1-407).
T6 sequence: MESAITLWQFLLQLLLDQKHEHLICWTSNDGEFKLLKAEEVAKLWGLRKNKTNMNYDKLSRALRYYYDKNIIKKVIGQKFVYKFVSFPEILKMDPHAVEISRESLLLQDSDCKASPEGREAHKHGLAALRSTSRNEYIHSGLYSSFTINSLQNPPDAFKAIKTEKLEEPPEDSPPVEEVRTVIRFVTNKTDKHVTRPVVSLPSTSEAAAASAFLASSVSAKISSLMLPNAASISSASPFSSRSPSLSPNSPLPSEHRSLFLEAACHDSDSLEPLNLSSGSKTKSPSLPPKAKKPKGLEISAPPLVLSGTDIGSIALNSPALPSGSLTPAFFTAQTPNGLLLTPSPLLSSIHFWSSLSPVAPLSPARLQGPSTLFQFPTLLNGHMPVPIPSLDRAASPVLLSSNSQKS
In outline: as §1

Chain of SPIB (Q01892 whole entry): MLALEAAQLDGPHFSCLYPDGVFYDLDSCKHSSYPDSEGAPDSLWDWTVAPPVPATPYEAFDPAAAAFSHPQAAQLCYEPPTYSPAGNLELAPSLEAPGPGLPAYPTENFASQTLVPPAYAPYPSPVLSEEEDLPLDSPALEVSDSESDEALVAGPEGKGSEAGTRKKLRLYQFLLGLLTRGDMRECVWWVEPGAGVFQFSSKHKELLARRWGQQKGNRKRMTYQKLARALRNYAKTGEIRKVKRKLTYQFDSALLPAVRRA
Chain of ELF1 (P32519 whole entry): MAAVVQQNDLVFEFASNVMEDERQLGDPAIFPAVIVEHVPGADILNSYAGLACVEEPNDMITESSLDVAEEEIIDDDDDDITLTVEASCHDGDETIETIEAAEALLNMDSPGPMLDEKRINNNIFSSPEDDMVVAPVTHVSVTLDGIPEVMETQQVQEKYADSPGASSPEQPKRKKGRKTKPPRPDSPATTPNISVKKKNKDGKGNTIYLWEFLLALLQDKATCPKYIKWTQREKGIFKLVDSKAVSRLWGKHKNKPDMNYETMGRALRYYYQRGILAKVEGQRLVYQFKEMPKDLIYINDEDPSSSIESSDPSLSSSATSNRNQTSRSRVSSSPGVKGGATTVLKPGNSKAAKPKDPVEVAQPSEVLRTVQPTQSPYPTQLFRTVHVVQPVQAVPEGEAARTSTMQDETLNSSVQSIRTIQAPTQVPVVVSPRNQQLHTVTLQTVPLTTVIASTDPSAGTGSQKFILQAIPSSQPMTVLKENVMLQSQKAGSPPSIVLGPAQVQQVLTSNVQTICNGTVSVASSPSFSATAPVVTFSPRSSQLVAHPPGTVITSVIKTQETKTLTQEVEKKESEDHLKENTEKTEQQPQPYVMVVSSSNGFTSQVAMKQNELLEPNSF

In the case of AAATAA, the binding signal is 1.27 fold enrichment (6-mer frequency, TF over GST control) in the experiment with FLI1; 1.32 fold enrichment (6-mer frequency, TF over GST control) with ELK1; 1.33 fold enrichment (6-mer frequency, TF over GST control) with GABPA; 1.37 fold enrichment (6-mer frequency, TF over GST control) in the experiment with ERG; 1.33 fold enrichment (6-mer frequency, TF over GST control) in the experiment with ELF1; 1.29 fold enrichment (6-mer frequency, TF over GST control) with EHF. Moreover, the binding signal was 1.32 fold enrichment (6-mer frequency, TF over GST control) with SPI1; 1.39 fold enrichment (6-mer frequency, TF over GST control) with SPIB; 1.33 fold enrichment (6-mer frequency, TF over GST control) in the experiment with ELK3.

Take CTCCCA: the binding signal is 1.47 fold enrichment (6-mer frequency, TF over GST control) with FLI1; 1.33 fold enrichment (6-mer frequency, TF over GST control) with ELK1; 1.45 fold enrichment (6-mer frequency, TF over GST control) with GABPA; 1.38 fold enrichment (6-mer frequency, TF over GST control) with ERG; 1.41 fold enrichment (6-mer frequency, TF over GST control) in the experiment with ELF1; 1.39 fold enrichment (6-mer frequency, TF over GST control) with EHF. For the same sequence, the binding signal in the experiment with SPI1 was 1.43 fold enrichment (6-mer frequency, TF over GST control); with SPIB, 1.36 fold enrichment (6-mer frequency, TF over GST control); with ELK3, 1.34 fold enrichment (6-mer frequency, TF over GST control).

For ACGCTA, the binding signal in the experiment with FLI1 is 1.14 fold enrichment (6-mer frequency, TF over GST control); with ELK1, 1.18 fold enrichment (6-mer frequency, TF over GST control); in the experiment with GABPA it was 1.14 fold enrichment (6-mer frequency, TF over GST control); with ERG, 1.2 fold enrichment (6-mer frequency, TF over GST control); with ELF1, 1.15 fold enrichment (6-mer frequency, TF over GST control); with EHF, 1.1 fold enrichment (6-mer frequency, TF over GST control). Moreover, the binding signal in the experiment with SPI1 is 1.19 fold enrichment (6-mer frequency, TF over GST control); with SPIB it was 1.07 fold enrichment (6-mer frequency, TF over GST control); in the experiment with ELK3, 1.27 fold enrichment (6-mer frequency, TF over GST control).

Regarding TACTTG, the binding signal with FLI1 was 1.39 fold enrichment (6-mer frequency, TF over GST control); with ELK1, 1.39 fold enrichment (6-mer frequency, TF over GST control); with GABPA, 1.34 fold enrichment (6-mer frequency, TF over GST control); with ERG, 1.18 fold enrichment (6-mer frequency, TF over GST control); with ELF1, 1.32 fold enrichment (6-mer frequency, TF over GST control); in the experiment with EHF, 1.32 fold enrichment (6-mer frequency, TF over GST control). Also, the binding signal with SPI1 was 1.27 fold enrichment (6-mer frequency, TF over GST control); with SPIB, 1.44 fold enrichment (6-mer frequency, TF over GST control); in the experiment with ELK3, 1.35 fold enrichment (6-mer frequency, TF over GST control).

Consider ATGGTT, for which the binding signal in the experiment with FLI1 was 1.41 fold enrichment (6-mer frequency, TF over GST control); with ELK1, 1.28 fold enrichment (6-mer frequency, TF over GST control); with GABPA, 1.28 fold enrichment (6-mer frequency, TF over GST control); in the experiment with ERG, 1.35 fold enrichment (6-mer frequency, TF over GST control); with ELF1, 1.39 fold enrichment (6-mer frequency, TF over GST control); in the experiment with EHF, 1.28 fold enrichment (6-mer frequency, TF over GST control). Further, the binding signal with SPI1 was 1.3 fold enrichment (6-mer frequency, TF over GST control); in the experiment with SPIB it was 1.3 fold enrichment (6-mer frequency, TF over GST control); with ELK3, 1.39 fold enrichment (6-mer frequency, TF over GST control).

As to AACCAA, the binding signal was 1.24 fold enrichment (6-mer frequency, TF over GST control) in the experiment with FLI1; 1.22 fold enrichment (6-mer frequency, TF over GST control) with ELK1; 1.25 fold enrichment (6-mer frequency, TF over GST control) with GABPA; 1.16 fold enrichment (6-mer frequency, TF over GST control) with ERG; 1.22 fold enrichment (6-mer frequency, TF over GST control) with ELF1; 1.22 fold enrichment (6-mer frequency, TF over GST control) in the experiment with EHF. Besides, the binding signal is 1.19 fold enrichment (6-mer frequency, TF over GST control) in the experiment with SPI1; 1.15 fold enrichment (6-mer frequency, TF over GST control) in the experiment with SPIB; 1.19 fold enrichment (6-mer frequency, TF over GST control) in the experiment with ELK3.

As to ATTTTG, the binding signal is 1.19 fold enrichment (6-mer frequency, TF over GST control) with FLI1; 1.25 fold enrichment (6-mer frequency, TF over GST control) with ELK1; 1.33 fold enrichment (6-mer frequency, TF over GST control) in the experiment with GABPA; 1.2 fold enrichment (6-mer frequency, TF over GST control) with ERG; 1.28 fold enrichment (6-mer frequency, TF over GST control) in the experiment with ELF1; 1.3 fold enrichment (6-mer frequency, TF over GST control) in the experiment with EHF. For the same sequence, the binding signal in the experiment with SPI1 was 1.31 fold enrichment (6-mer frequency, TF over GST control); with SPIB, 1.28 fold enrichment (6-mer frequency, TF over GST control); in the experiment with ELK3 it was 1.14 fold enrichment (6-mer frequency, TF over GST control).

Regarding TCCTAT, the binding signal with FLI1 was 1.62 fold enrichment (6-mer frequency, TF over GST control); with ELK1 it was 1.56 fold enrichment (6-mer frequency, TF over GST control); with GABPA it was 1.58 fold enrichment (6-mer frequency, TF over GST control); in the experiment with ERG it was 1.45 fold enrichment (6-mer frequency, TF over GST control); in the experiment with ELF1 it was 1.46 fold enrichment (6-mer frequency, TF over GST control); in the experiment with EHF it was 1.5 fold enrichment (6-mer frequency, TF over GST control). Besides, the binding signal with SPI1 is 1.44 fold enrichment (6-mer frequency, TF over GST control); in the experiment with SPIB it was 1.6 fold enrichment (6-mer frequency, TF over GST control); with ELK3, 1.47 fold enrichment (6-mer frequency, TF over GST control).
